Assay results: PubChem BioAssay

The compounds below were run against Follistatin-related protein 3 (Homo sapiens) (UniProt O95633) (assay: FSTL3 binders on small-molecule microarrays, primary screen, biochemical, small-molecule microarray, 635 nm fluorescence (AID 1105;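 also: score merges emission near 667 nm and signal to noise per printed spot across three slides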)). Conditions: FSTL3 binding, higher = more signal.
Follistatin-related protein 3 (Homo sapiens), sequence (O95633 whole entry, looked up): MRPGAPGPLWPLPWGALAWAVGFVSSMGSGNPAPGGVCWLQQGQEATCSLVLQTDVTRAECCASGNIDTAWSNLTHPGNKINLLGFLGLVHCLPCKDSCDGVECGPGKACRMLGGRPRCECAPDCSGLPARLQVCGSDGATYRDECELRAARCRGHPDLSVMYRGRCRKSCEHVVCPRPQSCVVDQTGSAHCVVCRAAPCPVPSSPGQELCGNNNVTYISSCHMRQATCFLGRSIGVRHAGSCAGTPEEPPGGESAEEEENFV
Cc1ccccc1C(O)C1C=CC2C(=O)N(c3ccccc3)C(=O)C2N1Nc1ccc(C(C)C)cc1 (configuration not stated) showed a composite z-score of 1.23. CCS[C@H]1[C@@H](C(=O)O)[C@H](c2ccc(C)cc2)N(S(=O)(=O)c2ccc(C)cc2)[C@@H]1CC gave a composite z-score of 1.1. COc1cc(NN2C(C(O)c3ccco3)C=CC3C(=O)N(c4ccccc4)C(=O)C32)cc(OC)c1OC (configuration not stated) showed a composite z-score of 0.373. Compound CNS(=O)(=O)c1ccc(C)cc1 has a composite z-score of 0.688. In the case of O=C1N(Cc2ccccc2)c2ccccc2[C@@H]2OC(c3ccc(OCCCO)cc3)=N[C@]12CCS(=O)(=O)c1ccccc1, the composite z-score is reported as 0.0891. For COc1cc2c(cc1O)C(C1CC1)N(Cc1sc3ccccc3c1Cl)CC2 (configuration not stated), the composite z-score was -0.05. In the case of Oc1ccc2cc[n+](Cc3sc4ccccc4c3Cl)cc2c1, the composite z-score is reported as 0.618. Compound CC(C)N1C(=O)C[C@@](C(=O)NCC(F)(F)F)(c2ccc([N+](=O)[O-])cc2)[C@H]1c1ccc(CO)cc1 has a composite z-score of -0.241. Compound COCCCNC(=O)[C@@]1(C)c2ccccc2C(=O)N(C(C)C)[C@H]1c1ccc(CO)cc1 has a composite z-score of 0.861. Work on COCCOC(=O)N1C(=O)[C@@]2(c3cc(C#CCC(C(=O)OC)C(=O)OC)ccc31)[C@H](c1ccccc1OCCO)N1[C@H](c3ccccc3)[C@H](c3ccccc3)OC(=O)[C@H]1[C@@H]2C(=O)N1CCN(c2ncccn2)CC1 yielded a composite z-score of 1.45. In the case of CCOC(=O)[C@H]1C/C=C/C[C@H](C(=O)OCC)C(=O)O[C@H]2[C@@H](OC)O[C@H](CO)[C@@H](OC(=O)c3c(OC)cccc3OC)[C@@H]2OC1=O, the composite z-score is reported as 1.16. Work on C=C(COC)/C(=C/C[C@@H](OC(=O)c1ccncc1)c1ccc(CO)o1)c1cc(C(=O)OC)ccc1OC yielded a composite z-score of 1.48.
